p97 inhibitor: inhibitors of human p97 ATPase | 220,000 tested, 0.42% active | AID 1481 | recombinant p97 ATPase, Kinase-Glo ATP luminescence, 3 h | inhibition, % at 8 µM; in the data active means inhibition above about 15%;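 further: 0% = DMSO vehicle and 100% = wells lacking enzyme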
Target sequence (P55072 whole entry, looked up): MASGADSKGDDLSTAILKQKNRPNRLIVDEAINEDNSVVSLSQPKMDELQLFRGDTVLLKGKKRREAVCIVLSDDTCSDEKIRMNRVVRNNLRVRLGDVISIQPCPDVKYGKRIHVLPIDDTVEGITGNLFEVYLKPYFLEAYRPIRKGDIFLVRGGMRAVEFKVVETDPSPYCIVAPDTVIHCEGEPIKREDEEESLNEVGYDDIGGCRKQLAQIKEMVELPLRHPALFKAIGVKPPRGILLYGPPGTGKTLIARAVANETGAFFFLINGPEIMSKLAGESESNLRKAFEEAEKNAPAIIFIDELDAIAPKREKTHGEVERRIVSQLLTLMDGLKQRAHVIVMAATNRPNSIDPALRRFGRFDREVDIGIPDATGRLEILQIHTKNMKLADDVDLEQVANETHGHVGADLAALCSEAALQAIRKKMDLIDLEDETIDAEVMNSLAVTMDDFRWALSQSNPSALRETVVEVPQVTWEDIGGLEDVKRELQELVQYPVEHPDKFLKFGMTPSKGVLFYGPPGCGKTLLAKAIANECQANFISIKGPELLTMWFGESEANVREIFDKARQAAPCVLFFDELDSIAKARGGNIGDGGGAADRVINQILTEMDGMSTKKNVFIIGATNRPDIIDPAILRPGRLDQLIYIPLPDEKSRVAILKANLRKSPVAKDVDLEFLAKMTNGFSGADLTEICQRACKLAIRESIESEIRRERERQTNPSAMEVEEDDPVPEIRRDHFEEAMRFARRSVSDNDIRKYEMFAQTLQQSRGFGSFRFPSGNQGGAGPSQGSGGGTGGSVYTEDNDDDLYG
PHOSPHO1 inh: inhibitors of human PHOSPHO1 phosphatase | Q8TCT1 | recombinant PHOSPHO1, absorbance phosphatase assay | inhibition, % at 13.3 µM | 290,000 tested, 1.1% active | AID 1565; in the data active means inhibition above about 60%
UBC9 SUMO inh: inhibitors of human SUMOylation (UBC9); P63279; HTRF SUMOylation assay, SAE1/SAE2 + UBC9, in vitro; inhibition, % at 35 µM; 290,000 tested, 0.36% active; AID 2006; in the data active means inhibition above about 50%, passing the limit was not always enough
G6PDH counter: L. mesenteroides G6PDH inhibition counter-screen; Purified L. mesenteroides G6PDH, diaphorase/resazurin coupled fluorescence, 45 min; inhibition, % at 5 µM; 200,000 tested, 0.12% active; AID 1020; in the data active means inhibition above about 50%
PfM18AAP inh-1: PfM18AAP enzyme inhibition | 290,000 tested, 1.2% active | recombinant PfM18AAP, H-Glu-NHMec fluorogenic cleavage | inhibition, % at 7.35 µM;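 active means inhibition above the campaign mean inhibition over all tested compounds plus 3 SD, cut at about 28% in these data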;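 further: 0% = plate median of test compound wells and 100% = 2 mM ZnCl2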
HDAC3 inhib: inhibitors of human histone deacetylase 3; O15379; recombinant HDAC3, fluorogenic peptide/trypsin coupled, fluorescence; inhibition, % at 8.3 µM; 320,000 tested, 0.15% active; in the data active means inhibition above about 26%, passing the limit was not always enough
PfM18AAP inh-2: PfM18AAP inhibition, confirmation; shares compounds with PfM18AAP inh-1; recombinant PfM18AAP, H-Glu-NHMec fluorogenic cleavage; inhibition, % at 7.35 µM; 2,400 tested, 28% active;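 active means mean inhibition over replicate wells above the hit cutoff set for the earlier primary screen, cut at about 29% in these data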;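 further: 0% = median of test compound wells and 100% = 2 mM ZnCl2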
CTSL1 counter: counter-screen for PFM18AAP inhibitors: confirmation of human cathepsin L inhibitors; AID 2178; 2,400 tested, under 10 active; inhibition, % at 5.96 µM; purified cathepsin L1, Z-Leu-Arg-MCA fluorescence; shares compounds with PfM18AAP inh-1;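 active means average inhibition across replicates above the hit cutoff set in the earlier primary screen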;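 further: 0% = median of test compound wells and 100% = Z-Phe-Ala-diazomethylketone 1 µM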
* marks the source's active call; other numbers are inactive results; ? = inconclusive; . = not tested or not shown. This is a sample that favours compounds with a hit; in the whole collection about 2.5% have one here.

SMILES	p97 inhibitor	PHOSPHO1 inh	UBC9 SUMO inh	G6PDH counter	PfM18AAP inh-1	HDAC3 inhib	PfM18AAP inh-2	CTSL1 counter
Cc1ccc(-n2c(N)c(C(N)=O)sc2=S)c(C)c1	5	88*	7	4	39*	0	8	5
Clc1ccc(C2Nc3cccc4cccc(c34)N2)cc1	.	30	28	.	12	7	.	.
O=S(=O)(NNC(=S)Nc1ccc(S(=O)(=O)Nc2ncccn2)cc1)c1ccc(Br)cc1	.	15	1	.	41*	-17	-45	-9
CCCN1C2CCCC1CC(NC(=O)c1ccccc1Br)C2 (centres undefined)	.	26	-10	.	-3	9	.	.
Cc1sc(-n2c(C)cc(/C=N/n3cnnc3)c2C)c(C#N)c1C	-1	84*	6	-1	36*	2	27	1
C/C(=N\Nc1nc(Cl)c(Cl)cc1Cl)c1ccc(S(=O)(=O)NCc2ccco2)cc1	0	5	5	-2	49*	3	-54	7
COc1ccc(C(=O)NNC(=O)c2cccs2)cc1S(=O)(=O)N1CCOCC1	.	.	.	.	.	0	.	.
NNc1ccc(S(=O)(=O)N2CCCCC2)cn1	3	30	8	.	33*	1	31*	1
O=S(=O)(c1ccc2c(c1)CCCN2)N1CCCC1	.	.	.	.	.	-2	.	.
Oc1c(C(c2ccccc2)N2CCCCC2)sc2ncnn12 (centres undefined)	8	-5	3	11	57*	1	-26	-5
COc1ccc(-n2nnnc2SCC(=O)c2ccc(O)c(O)c2)cc1	4	34	-5	-29	35*	6	30*	-4
O=C(COC(=O)c1cc2ccccc2cc1O)NC1CCCCC1	.	.	.	.	.	-4	.	.
COc1ccc(NC(=O)c2c(NC(=O)CCC(=O)O)sc3c2CCCCC3)cc1	4	-76	17	13	44*	8	-46	-5
CC(=O)N1CCN(c2ccc(N=Cc3c(O)n(Cc4ccccc4)c(=O)[nH]c3=O)cc2)CC1	-3	-32	0	4	33*	.	-59	-8
CC[n+]1c(/C=C/C=C/N(C(C)=O)c2ccccc2)sc2cc(OC)ccc21	3	6	-6	-9	43*	45*	-36	1
COc1ccc2c(c1)c(=O)oc1c(C)c(OCC(=O)N3CCc4ccccc4C3)ccc12	0	-10	31	3	-7	-2	.	.
Cn1c(CSc2ncn[nH]2)nc2ccccc21	-2	16	10	12	53*	1	10	-5
CC(=O)n1c(-c2ccccc2)c(-c2ccccc2)n(C)c1=O	.	.	.	.	.	-6	.	.
Cc1cccc2[nH]c(CCNC(=O)C3CCC(=O)N(CCc4cccc(F)c4)C3)nc12 (centres undefined)	.	54	2	.	0	-1	.	.
CNC(=O)N(O)C1N(C)C(=O)N(CC(=O)OC)C1(C)C (centres undefined)	-3	-1	-6	3	37*	-5	-23	1
C/C(=N\Nc1ccc2nncn2n1)c1cccs1	2	41	28	.	40*	2	-16	0
O=C(Nc1cccn(Cc2ccc(F)cc2)c1=O)NC1CCCCC1	0	5	5	14	2	-6	.	.
Oc1ccc(N2CCN(Cc3cc4c(cc3Br)OCCO4)CC2)cc1	.	32	-14	.	39*	7	-13	-1
O=C1c2ccccc2NC(c2ccc(O)c(O)c2)N1c1ccccc1Cl (centres undefined)	.	.	6	.	57*	-4	56*	-2
COc1ccc(N2CCN(CC(=O)c3ccc(O)cc3O)CC2)cc1	.	34	7	.	37*	-3	-6	-2
SMILES	p97 inhibitor	PHOSPHO1 inh	UBC9 SUMO inh	G6PDH counter	PfM18AAP inh-1	HDAC3 inhib	PfM18AAP inh-2	CTSL1 counter
Cc1ccc(C2NC(=O)c3c(sc(C)c3C)N2)c(O)c1 (centres undefined)	2	104*	10	1	35*	11	-24	-1
Cc1cccc(/C=N/NC(=O)c2ccc(NC(=O)c3cccc(Cl)c3)cc2)n1	.	32	15	.	3	-3	.	.
COc1ccc(C(=O)N/N=C/c2c[nH]c3ccccc23)cc1	.	45	10	.	7	10	.	.
Nc1ccc(O)cc1C(=O)OCC(=O)c1ccc(C2CCCCC2)cc1	4	14	65	6	36*	0	-21	-2
Cc1cc(/C=N/n2cnnc2)c(C)n1-c1ccc(Cl)cc1	-10	-17	10	21	7	0	.	.
CC1(C)Cc2c(c(N3CCOCC3)nc3sc4c(N5CCOCC5)nnnc4c23)CS1	-2	11	12	-30	-3	-6	.	.
COC(=O)C1=NNC2(c3ccc(Cl)cc3)C(=O)N(c3ccc(Cl)cc3)C(=O)C12 (centres undefined)	-3	17	-10	-9	-5	12	.	.
Cc1cc(NC(=O)COC(=O)c2ccccc2[N+](=O)[O-])no1	6	28	16	10	-4	1	.	.
O=C(CNC(=O)c1ccccc1)NCC(=O)OCC(=O)c1ccc([N+](=O)[O-])cc1	-5	0	-8	-9	40*	4	-5	3
C=CCn1c(-c2ccoc2)n[nH]c1=S	5	-68	5	12	49*	-11	-20	-1
O=C1CC(=O)Nc2cc(S(=O)(=O)N3CCN(c4ccc([N+](=O)[O-])cc4)CC3)ccc2N1	.	32	25	.	8	9	.	.
CC(CCc1ccccc1)NCC(O)COc1ccccc1 (centres undefined)	-2	29	6	7	3	?	.	.
CC(=O)c1cccc(N2C(=O)CC(N3CCN(S(=O)(=O)c4ccc(Cl)cc4)CC3)C2=O)c1 (centres undefined)	.	.	.	.	.	-5	.	.
CCN(CCCNC(=O)C1CCC(=O)N1C1CCCC1)c1cccc(C)c1 (centres undefined)	-3	-27	-12	-3	54*	-5	-24	6
CSc1nc(N2CCOCC2)c2c(c1C#N)CC(C(C)C)OC2 (centres undefined)	.	44	-8	.	0	7	.	.
CSCC[C@H](NC(=O)Cc1c(C)c2c(cc(C)c3c(C)coc32)oc1=O)C(=O)O	.	24	45	.	1	-33	.	.
O=C(/C=C/c1cccnc1)c1ccc([N+](=O)[O-])cc1	.	18	4	.	32*	3	13	-4
CO/N=C(\C(=O)O)c1csc(NN=C(C)C)n1	-4	32	20	15	41*	-1	-16	-4
CCN(CC)c1ccc2c(c1)CCCN2	1	-16	49	35	32*	1	-8	-4
CCC(=O)Nc1nc(C)c(-c2csc(Nc3ccc(C(=O)O)cc3)n2)s1	.	10	2	.	18	.	.	.
COc1ccccc1-n1cc(-c2ccccc2)[nH]c1=S	.	15	-8	.	14	4	.	.
NC(=O)c1sc2nc3c(c(-c4ccco4)c2c1N)CCCC3	9	20	-12	.	14	-6	.	.
O=C(CSc1ncn[nH]1)Nc1nc(-c2ccccc2)ns1	-4	43	-18	7	82*	3	85*	-4
CC(/C=N/N1C(=O)CSC1=S)=C\c1ccccc1	4	-46	10	5	42*	5	-19	-3
CCc1ccc2[nH]c(=O)c(-c3ccccc3)c(O)c2c1	.	25	9	.	-1	-6	.	.
CC(c1ccccc1)C(CC(=O)O)C(=O)Nc1ccc(Cl)c(Cl)c1 (centres undefined)	.	29	1	.	-14	-11	.	.

From PubChem
